Bioassay records deposited in PubChem by Columbia University Molecular Screening Center.
VCAM1 pot – potentiators of TNFa-induced VCAM1 expression, primary screen, imaging, HUVEC, TNFa stimulus, immunofluorescence; 93,000 compounds, 0.19% hits; HUVEC TNFa-stimulated VCAM-1 immunofluorescence, high-content imaging; scaled per plate to unstimulated/TNFa-only wells; activation, % at 2 µM; AID 808, 2007;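 active means activation above the screen mean plus 3 SD, with well images confirming the hit on visual review, cut at about 28% in these data, passing the limit was not always enough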;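 further: signal is the number of cytoplasmic VCAM-1 stained grains per positive cell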
VCAM1 pot confirm – potentiators of TNFa-induced VCAM1 expression, confirmation, imaging, HUVEC, triplicate retest | activation, % at 2 µM | 230 tested, under 10 active | HUVEC TNFa-stimulated VCAM-1 immunofluorescence imaging | shares compounds with VCAM1 pot;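 active means activation above 30% in triplicate retests at 2 µM, then confirmed by visual review of the well images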;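 further: scaled per plate between unstimulated and TNFa-stimulated DMSO control wells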
* marks the source's active call; other numbers are inactive results. The entries come from a sample that favours hits as a whole.

SMILES | VCAM1 pot | others
CCCCc1ccc2[nH]cc(CCN)c2c1 | -3
CCC(=O)c1cc(F)c(N2CCN(CC)CC2)cc1C | -1
CCOc1cccc(OCC)c2c(C)[n+](CC3CCCO3)c(C)c1-2 (stereo unspecified) | 32* | VCAM1 pot confirm=4
O=C(c1ccncc1)C12CN3CN(CN(C3)C1)C2 | 2
CCCC12CN3CN(C1)CC(CCC)(C3)C2O (stereo unspecified) | 33* | VCAM1 pot confirm=-20
CC1N(O)C2CCCCCC2N1O (stereo unspecified) | 0
CCCCNc1ccncc1S(=O)(=O)NC(=O)NC(C)C | 6
CCN1/C(=C\C=C\C2=[N+](CC)c3ccccc3C2(C)C)C(C)(C)c2ccccc21 | -88
O=C(c1cc2c(s1)CCCC2)N1CCC2(CC1)OCCO2 | -26
Cc1ccccc1-n1c(C)nc2sccc2c1=O | -8
